TROY NFkB inh – inhibitors of TROY-driven NF-kB signaling, primary screen, Q293 LMP1-TROYcd cells, NF-kB luciferase, uHTS. Q293 LMP1-TROYcd NF-kB luciferase reporter, 4 h. inhibition, % at 10 µM. hit rate 0.98% among 360,000. AID 1347056, 2019;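 active = compounds whose plate-normalised and pattern-corrected inhibition of the luciferase reporter signal at the single screening dose is 50% or more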
HSF1 inhib – HSF1 inhibitors in luciferase reporter cells, primary screen, cell-based, NIH3T3, luminescence; NIH3T3-HGL HSE-luciferase, MG132-induced, luminescence 8 h; hits give low values; activity change, negative = inhibition, % at 7.5 µM (by protocol); hit rate 0.77% among 300,000;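 active = more than half of replicate wells show activity change below -50%, luminescence cut by over half; inconclusive = some wells, but at most half, below -50%; inactive = no replicate well below -50%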;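 note: luciferase reports HSF-1 transcriptional activity via heat shock element; 0% = median of DMSO wells and -100% = zero luminescence signal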
TWEAK Fn14 block – inhibitors of TWEAK-Fn14 signaling, primary screen, luciferase reporter cells, uHTS. AID 1159606, 2016. TWEAK-stimulated Fn14 reporter cells, luciferase luminescence, 8 h. hit rate 2% among 360,000. inhibition, % at 10 µM; in the data active = inhibition above about 50%
HSF1 activator – HSF-1 activators, primary screen, NIH3T3-HGL cells, MG132 stress, luminescence, single point | NIH3T3-HGL HSF-1 luciferase reporter, 8 h; 100% = twice DMSO control signal | activation, % at 9 µM | hit rate 1.7% among 300,000 | AID 504408, 2011;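 active = mean replicate activation of at least 50% with a set share of replicates each reaching 50%; inconclusive = only one of those two conditions met; inactive = mean below 50% and too few replicates reaching it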;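 note: 0% = median of the neutral control wells and 100% = twice that signal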
LMP1 NFkB inh – EBV LMP1-driven NF-kappaB luciferase reporter inhibitors, primary screen, cell-based, luminescence, single point | LMP1-induced NF-kappaB luciferase reporter cells | hit rate 0.69% among 350,000 | inhibition, % at 12.5 µM; in the data active = inhibition above about 41%; inconclusive = no clear call, values can overlap the other calls;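 note: 0% = neutral control wells and 100% = reference inhibitor control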
HSP90 inh – HSP90 inhibitors, primary screen, cell lysate, luminescence; Rabbit reticulocyte lysate, luciferase refolding luminescence, 3 h; inhibition, % at 5.6 µM; hit rate 0.91% among 290,000;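 active = inhibition above the screen-wide mean plus 3 SD, computed separately per campaign, cut at about 16% in these data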;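 note: 0% = DMSO wells and 100% = 60 µM geldanamycin wells; inhibitors lower the luminescence because luciferase stays unfolded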
HSP90 inh confirm – HSP90 inhibitors, confirmation, cell lysate, luminescence; shares compounds with HSP90 inh; rabbit reticulocyte lysate, luciferase refolding luminescence, 3 h; inhibition, % at 5.9 µM; hit rate 64% among 2,300; AID 1846, 2009; in the data active = inhibition above about 18%;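 note: 0% = vehicle wells and 100% = reference inhibitor wells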
luciferase ctr – firefly luciferase inhibitors, HSP90 counter-screen, confirmation, artefact control for HSP90 inhibitor project, biochemical, luminescence, triplicate | shares compounds with HSP90 inh | purified native firefly luciferase | inhibition, % at 5.9 µM | hit rate 48% among 2,300;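 active = inhibition above the mean inhibition of all tested sample wells plus 3 SD, cut at about 10% in these data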;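 note: 0% = DMSO with luciferase and 100% = wells lacking luciferase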
Target sequence (P08659 whole entry, looked up): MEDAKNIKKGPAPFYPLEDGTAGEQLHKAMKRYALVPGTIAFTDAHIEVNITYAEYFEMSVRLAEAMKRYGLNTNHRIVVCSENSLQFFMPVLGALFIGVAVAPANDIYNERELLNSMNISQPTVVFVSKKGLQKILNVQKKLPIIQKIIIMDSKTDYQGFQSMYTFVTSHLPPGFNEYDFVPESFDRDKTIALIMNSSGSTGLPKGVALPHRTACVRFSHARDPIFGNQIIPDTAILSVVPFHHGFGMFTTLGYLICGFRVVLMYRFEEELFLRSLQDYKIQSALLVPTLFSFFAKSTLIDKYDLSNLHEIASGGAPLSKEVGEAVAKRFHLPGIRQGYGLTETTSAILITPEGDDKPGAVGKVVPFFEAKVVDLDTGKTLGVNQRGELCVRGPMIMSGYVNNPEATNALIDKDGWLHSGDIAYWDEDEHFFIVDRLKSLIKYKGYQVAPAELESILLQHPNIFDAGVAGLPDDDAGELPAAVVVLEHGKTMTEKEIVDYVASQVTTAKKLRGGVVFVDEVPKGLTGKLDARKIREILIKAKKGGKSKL
An asterisk follows results filed as active; ? = inconclusive; · = no result shown. This is a sample that favours compounds with a hit; in the whole collection about 4.7% have one here.

SMILES	TROY NFkB inh	HSF1 inhib	TWEAK Fn14 block	HSF1 activator	LMP1 NFkB inh	HSP90 inh	HSP90 inh confirm	luciferase ctr
CN(C)c1ccc(N=Nc2ccccc2Br)cc1	47	-9	77*	-11	-63	52*	65*	54*
O=C(NCCc1ccccc1)c1ccccc1Cl	31	3	78*	16	46*	43*	58*	50*
O=C(NC1CCCCC1)NC1(C(=O)NCCCN2CCOCC2)CCCCC1	-2	3	-18	11	11	27*	-1	-3
CC1CCCC(NC(=O)CSc2nnc(-c3cccnc3)o2)C1C (stereo not given)	-15	·	-1	·	-5	·	·	·
OC(c1ccc(F)c(F)c1)c1ncc(-c2cccc(C(F)(F)F)c2)[nH]1 (stereo not given)	14	·	6	·	·	·	·	·
CC(C)(C)OC(=O)N1CCC[C@@H]1C(=O)N1CCC[C@@H]1C(=O)NCc1ccccc1Cl	-18	·	23	·	·	·	·	·
NC(=O)NC(Cc1ccccc1)c1ccccc1 (stereo not given)	10	-8	1	7	3	5	·	·
Cc1ccc(/C=N/NC(=O)c2ccc3c(c2)OCCO3)s1	-56	-6	9	-11	-24	11	·	·
O=C1c2cc(F)ccc2-n2c1nc1ccccc1c2=O	8	17	3	37	-1	73*	68*	-5
Cc1ccn2c(=O)nc(SCC(=O)N3N=C(c4cccs4)CC3c3ccc(F)cc3)nc2c1 (stereo not given)	-18	3	1	16	12	·	·	·
CCc1nnc(N/N=C/c2cccs2)n1N	-4	17	22	28	-6	66*	-1	-5
CC1(C(=O)NS(=O)(=O)c2ccc(Cl)cc2)CCN1C(=O)CCc1cccs1 (stereo not given)	0	·	-1	·	·	·	·	·
COc1ccc(C(=O)Nc2ccc(C)cn2)c(OC)c1	76*	-37	102*	-33	75*	88*	88*	82*
Cc1cccc(S(=O)(=O)Nc2ccc3c(c2)OCCO3)c1	-4	6	18	-1	-2	-2	·	·
O=C(c1cccc(-c2ccccc2F)c1)N1CC[C@@H](N2CCC(O)CC2)[C@H](O)C1	5	7	-3	15	12	84*	4	-4
COc1ccc(-c2noc(CCC(=O)Nc3cccnc3)n2)cc1	-14	-10	-25	-21	·	3	·	·
CCN1CCN(C(c2ccccn2)c2c(NC(=O)c3ccccc3)sc(C)c2C)CC1 (stereo not given)	-14	4	18	-5	11	33*	-3	-10
CCCNC(=O)C1(C)CCN(C(=O)c2cccc(Cl)c2)C1 (stereo not given)	-11	·	5	·	·	·	·	·
O=C(c1[nH]c(C(F)(F)F)nc1-c1ccccc1)N1CCC2(CC1)C(=O)NCN2c1ccccc1	-13	·	2	·	·	·	·	·
Cc1cc(NC(=O)c2coc(=O)c(Br)c2)ccc1C(C)C	-76	-15	47	-22	-23	61*	81*	-21
COc1ccc(C2C(=O)c3ccccc3C2=O)cc1	-5	1	2	6	-4	3	·	·
Cc1ccc(Nc2nc(-c3sc(N)nc3C)cs2)cc1	-28	-7	-24	-6	-55	39*	-2	-18
Cc1ccc(CC(=O)N/N=C/c2ccc3c(c2)OCO3)cc1	-41	3	-10	-11	-20	20*	-5	-14
CCOC(=O)c1cc(-c2ccccc2)sc1NC(=O)C(C)N1C(=O)NC(C)(c2ccc(Cl)cc2)C1=O (stereo not given)	2	-1	-1	-16	-11	18*	9	-6
c1ccc(C2CSc3ccccc3N2)cc1 (stereo not given)	-44	9	14	24	-11	38*	-1	-17
SMILES	TROY NFkB inh	HSF1 inhib	TWEAK Fn14 block	HSF1 activator	LMP1 NFkB inh	HSP90 inh	HSP90 inh confirm	luciferase ctr
Cc1cc2nc(N)sc2cc1C	-28	23	9	27	-13	3	·	·
COc1ncnc2c1ncn2CCCNC1CCN(Cc2ccccc2)CC1	-1	·	27	·	-2	·	·	·
Cc1ccc2c(Cl)cc(Cl)c(OCC(=O)OCC(=O)Nc3ccc(C#N)cc3)c2n1	1	-2	-11	-1	0	-6	·	·
Cc1cccc(/C=N/NC(=O)Cc2ccc(Cl)cc2)c1O	3	3	-2	3	27	-4	·	·
Cc1cnc(NC(=O)C2COc3ccccc3O2)s1 (stereo not given)	60*	·	95*	·	26	46*	70*	70*
COc1ccccc1-c1ccc(C(=O)O)o1	-68	-9	-12	7	-12	46*	54*	-14
COc1ccc(NC(=O)c2ccc3c(c2)OCO3)cc1	-24	12	34	28	6	19*	27*	14*
CCc1ccc(CN2CCC(Oc3cc(C(=O)NC4CC4)ccc3OC)CC2)cc1	4	·	-3	·	4	·	·	·
Cc1ccc(C)c(C(O)c2ncc(-c3ccccc3)[nH]2)c1 (stereo not given)	-14	·	7	·	·	·	·	·
Cc1ccc(-c2csc(Nc3ccccn3)n2)cc1	31	11	82*	33	33	19*	26*	17*
Cc1nc2c(-c3ccc(F)cc3)cnn2c(N)c1-c1ccc(F)cc1	74*	-56*	78*	-62	-32	47*	50*	49*
CCNC(=S)Nc1cccc(S(=O)(=O)NC2=NCCC2)c1	12	0	-1	-6	6	2	·	·
Cc1cc(C)nc(N/N=C/c2ccc3c(c2)OCCO3)n1	-8	1	19	14	-2	-1	·	·
Cc1cccc(NC(=O)c2sc3nc(-c4ccccc4)cn3c2C)n1	7	-14	6	-8	-6	27*	15	-21

Bioassay records (PubChem BioAssay)
